D1 PAM – human D1 dopamine receptor positive modulation. P21728. HEK293 TREx D1 cells, calcium flux, dopamine EC20 potentiation. potentiation, % at 10 µM. 360,000 tested, 0.036% active; in the data active = potentiation above about 30%; also: 0% is about no effect
Target sequence (P21728 whole entry, looked up): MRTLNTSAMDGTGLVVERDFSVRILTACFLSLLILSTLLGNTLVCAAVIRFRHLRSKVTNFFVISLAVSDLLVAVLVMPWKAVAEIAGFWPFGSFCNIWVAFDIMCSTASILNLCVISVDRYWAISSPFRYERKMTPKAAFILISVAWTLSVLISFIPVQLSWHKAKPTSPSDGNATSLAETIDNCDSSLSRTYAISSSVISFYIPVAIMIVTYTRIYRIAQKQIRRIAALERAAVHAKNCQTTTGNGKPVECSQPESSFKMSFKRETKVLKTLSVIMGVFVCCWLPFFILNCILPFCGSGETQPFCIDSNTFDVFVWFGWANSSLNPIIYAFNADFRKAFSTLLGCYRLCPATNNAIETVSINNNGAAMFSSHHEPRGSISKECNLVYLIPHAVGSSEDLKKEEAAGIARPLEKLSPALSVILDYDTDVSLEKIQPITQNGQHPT
TRHR agonist – TRH receptor (human) agonism; P34981; TRHR cells, calcium flux fluo-8, FDSS agonist mode; activation, % at 2 µM; 360,000 tested, 0.18% active; also: 0% is about no effect
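Fluo-8-loaded TRHR cells; 10 s baseline, compound added, kinetic Ca2+ fluorescence read 1/s, agonist mode.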
TRHR enhancer – allosterically enhances the human TRH receptor | P34981 | TRHR cells, fluo-8 calcium fluorescence, EC20 TRH enhancement | enhancement, % at 2 µM | 360,000 tested, 0.66% active | AID 493056; in the data active = enhancement above about 30%; also: 0% is about no effect
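TRHR-expressing cells loaded with fluo-8 calcium dye were read kinetically (ex 480/em 530) during compound addition, then stimulated with an EC20 of TRH (10 nM final). Enhancement of the Gq-mediated intracellular calcium response was scored.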
D1 ag – activates the human D1 dopamine receptor. activation, % at 2 µM. 360,000 tested, 1% active. P21728. HEK293 T-REx D1 cells, calcium flux, agonist mode; also: 0% is about no effect
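Agonism was scored from calcium flux recorded over 180 s (1 read/s) after pintool compound addition, following a 10-cycle baseline. Cells were inducible force-coupled HEK293 TREx D1, plated overnight at 30 C and loaded with no-wash calcium dye.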
D1 antagonist – antagonists of human D1 dopamine receptor. AID 504652. 360,000 tested, 3.2% active. activity change, negative = inhibition, % at 10 µM. HEK293 TREx D1 cells, calcium flux, dopamine EC80; hits give low values; in the data active = activity change below about -30%; also: % is scaled to controls: 0 for no effect and ±100 for the full control effect
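Cells carrying a force-coupled, tetracycline-inducible human D1 receptor report calcium flux. Each well gets a 10 s baseline, compound with 180 s monitoring, then an EC80 dopamine stimulus with a second 180 s kinetic read.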
* = called active by the depositor. A selection: hits, their analogues and other compounds. The true share with any hit is near 4.6%. Rule as the data show it, unless noted: active = activation above about 30%; inactive = the rest.

Screening O=C(NC(=S)N1CCCCC1)c1cccnc1 returned D1 PAM -7, TRHR agonist 0, TRHR enhancer -20, D1 ag 0 and D1 antagonist -34*.
For Cc1ccccc1C(=O)Nc1cccc(-c2ccc(N3CCOCC3)nn2)c1 the results were D1 PAM -1, TRHR agonist -1, TRHR enhancer -3, D1 ag 5 and D1 antagonist -37*.
`COC(=O)c1ccc(NC(=O)CC2C(=O)N(c3cccc(C)c3)C(=O)N2C2CCCC2)cc1` (configuration not stated) gave D1 PAM -2, TRHR agonist -1, TRHR enhancer 0, D1 ag 0 and D1 antagonist -11.
For COc1ccc(C2(CNC(=O)C(=O)Nc3ccc(F)cc3)CCCC2)cc1OC the results were D1 PAM -1, TRHR agonist 1, TRHR enhancer 32*, D1 ag -1 and D1 antagonist 6.
`Cn1c2ccccc2c(=O)c2c(=O)n(-c3ccccc3)c(C3CCCCC3)nc21` gave D1 PAM 19, TRHR agonist -1, TRHR enhancer 6, D1 ag 1 and D1 antagonist 70.
CCCCn1cc2c(c1-c1ccc(Cl)cc1)c(=O)n(C)c(=O)n2C was read as D1 PAM -1, TRHR agonist -1, TRHR enhancer -3, D1 ag 0 and D1 antagonist 3.
`CCOC(=O)Cc1csc(NC(=O)Nc2cccc(Cl)c2)n1` gave D1 PAM -14, TRHR agonist 0, TRHR enhancer -5, D1 ag 15 and D1 antagonist -42*.
For Cc1ccc(OCc2nc(-c3ccc(C(=O)NCc4ccc(OC(C)C)cc4)cc3)oc2C)cc1 the results were D1 PAM 0, TRHR agonist -1, TRHR enhancer 1, D1 ag 0 and D1 antagonist 15.
For COc1ccccc1NC(=O)CSc1nc2c(oc3ccccc32)c(=O)n1-c1ccc(C)cc1 the results were D1 PAM -4, TRHR agonist 1, TRHR enhancer 1, D1 ag 6 and D1 antagonist -39*.
Screening CCOC(=O)c1ccccc1NC(=O)N1CCC(CN2CCCCC2)CC1 returned D1 PAM 1, TRHR agonist 1, TRHR enhancer 13, D1 ag -1 and D1 antagonist 5.
For COc1ccc(CCC(=O)OC(C)C(=O)c2ccc(C)cc2)cc1 (configuration not stated) the results were D1 PAM -6, TRHR agonist -1, TRHR enhancer -3, D1 ag 10 and D1 antagonist -36*.
S=C(Nc1cccnc1)N1CCN(c2ccccc2Cl)CC1 was read as D1 PAM -3, TRHR agonist 0, TRHR enhancer -15, D1 ag 2 and D1 antagonist -4.
Cc1ccc(C)c(Cn2c(=O)n(Cc3ccco3)c(=O)c3oc4ccccc4c32)c1 was read as D1 PAM -4, TRHR agonist 0, TRHR enhancer -3, D1 ag 1 and D1 antagonist 10.
Cc1ccccc1NC(=O)Nc1ccccc1C(=O)NCc1ccccc1 was read as D1 PAM -3, TRHR agonist 0, TRHR enhancer 0, D1 ag 1 and D1 antagonist -3.
Cc1ccc(-n2ncc3c(NCCc4ccc(S(N)(=O)=O)cc4)ncnc32)cc1 was read as D1 PAM -4, TRHR agonist 0, TRHR enhancer -4, D1 ag -3 and D1 antagonist -48*.
CCn1c(SCC(=O)N(C)C2CCS(=O)(=O)C2)nnc1-c1ccccc1 (configuration not stated) was read as D1 PAM -13, TRHR agonist -1, TRHR enhancer 11, D1 ag 2 and D1 antagonist -64*.
Screening CCNCc1cc(Cl)c(OCc2ccccc2)c(OCC)c1 returned D1 PAM -6, TRHR agonist 1, TRHR enhancer -4, D1 ag 55* and D1 antagonist 0.
